These results are taken from PubChem BioAssay.

The source made the active and inactive calls.

Assay [1] is described as follows: A549 cell viability effects, profiling panel, calcein-AM fluorescence, 48 h, basal (AID 1162). As to conditions: higher = more signal.
A short description of assay [2]: adipocyte viability effects, profiling panel, cell-based, 3T3-L1 adipocytes, calcein-AM fluorescence, 48 h, basal (AID 1163). The settings on record: 3T3-L1 adipocytes viability, higher = more signal.
Assay [3] in a line: HepG2 cell viability effects, profiling panel, calcein-AM fluorescence, 48 h, basal (AID 1164). As to conditions: higher = more signal.
The nature of assay [4]: MM1S cell viability effects, profiling panel, calcein-AM fluorescence, 48 h, basal (AID 1165).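 Also: viability of MM1S multiple myeloma cells under basal unstimulated conditions.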 As to conditions: higher = more signal.
The nature of assay [5]: basal RPMI8226 viability, no added stimulus, profiling panel, cell-based, calcein-AM fluorescence, 48 h, PK04 Diversity Set (AID 1166).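 Also: cells grown under basal conditions without added stimulus.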 The settings on record: RPMI8226 myeloma viability, higher = more signal.
Assay [6] in a line: basal HepG2 mitochondrial membrane potential changes, profiling panel, cell-based, JC-1 fluorescence, 24 h, 100 nL compound (AID 1167). The settings on record: higher = more signal.
A short description of assay [7]: basal 3T3-L1 adipocyte mitochondrial potential changes, profiling panel, cell-based, JC-1 fluorescence, 3T3-L1 adipocytes, 24 h, 100 nL compound (AID 1168). The settings on record: JC-1 mitochondrial fluorescence, higher = more signal, called active from +8 up or from −8 down.
Assay [8] is described as follows: basal RPMI8226 mitochondrial membrane potential changes, profiling panel, cell-based, JC-1 fluorescence, 24 h, 100 nL compound (AID 1169). The settings on record: RPMI8226 myeloma, JC-1 mitochondrial potential fluorescence, higher = more signal.
A short description of assay [9]: basal MM1S mitochondrial membrane potential changes, profiling panel, cell-based, JC-1 fluorescence, 24 h, 100 nL compound (AID 1170). As to conditions: higher = more signal.
The nature of assay [10]: A549 lung cancer cell viability effects, profiling panel, resazurin fluorescence, 24 h, PK04 Diversity Set (AID 1171). As to conditions: higher = more signal, called active from +8 up or from −8 down. (Resazurin is reduced to fluorescent resorufin, in cell work by metabolically active cells.)
Also: test concentration not given here.

`Cc1ccc(C(C)CC(O)C2C=CC3C(=O)N(c4ccccc4)C(=O)C3N2Nc2ccc(C#N)cc2)o1` (stereo not given): the z-score was 0.491 in [1]; -0.0968 in assay [2]; 0.459 in assay [3]; -3.7 in assay [4]; -0.355 in [5]; 0.175 in assay [6]. Also, the z-score in assay [7] is -0.155 (inactive); in assay [8] it was -1.05; in [9] it was -1.2; in [10], -1.17 (inactive).
Consider `COc1ccc([Si](C)(C)[C@@H]2[C@@H](CCn3cc([C@H](O)c4ccccc4)nn3)O[C@]3(C(=O)N(Cc4cccc(N5C(=O)c6cccc7cccc5c67)c4)c4ccccc43)[C@H]2C)cc1`, for which the z-score was -0.381 in assay [1]; 0.0092 in [2]; 0.3 in assay [3]; -0.189 in assay [4]; -2.11 in assay [5]; 1.07 in assay [6]. In addition, the z-score is -0.265 (inactive) in [7], -0.681 in assay [8], -0.193 in assay [9] and -1.26 (inactive) in assay [10].
As for `O=c1cccc(-c2ccco2)o1`, the z-score in [1] is -0.69; in assay [2], 0.474; in assay [3] it was 0.219; in assay [4], 0.0393; in [5], -0.159; in assay [6], -0.79. Moreover, the z-score in assay [7] is 1.1 (inactive); in assay [8] it was 0.773; in assay [9], -0.605; in assay [10], -0.214 (inactive).
As to `CC(C)=CCCC(C)=CC(O)C1C=CC2C(=O)N(c3ccccc3)C(=O)C2N1Nc1ccccc1F` (stereo not given), the z-score is 0.154 in assay [1]; 0.0094 in [2]; 0.443 in assay [3]; 0.381 in assay [4]; -0.93 in [5]; -0.143 in assay [6]. In addition, the z-score is -0.507 (inactive) in [7], -0.271 in assay [8], -0.426 in assay [9] and 0.598 (inactive) in assay [10].
Take `CN(C)C(=O)[C@@]1(Cc2ccccc2)COC(c2ccc(OCCCO)cc2)=N1`: the z-score was 0.0581 in assay [1]; -0.538 in assay [2]; -0.0485 in assay [3]; -1.22 in assay [4]; 0.726 in assay [5]; -0.455 in assay [6]. Further, the z-score in assay [7] was -0.384 (inactive); in assay [8] it was 0.0953; in assay [9], -1.17; in assay [10], -0.193 (inactive).
In the case of `CC(C)[C@H]1NC(=O)[C@@]23C(=O)N[C@@H](Cc4ccccc4)C2[C@H](C)[C@@]2(C)O[C@H]2C3/C=C/C/C=C\CNC(=O)[C@H](Cc2ccccc2)NC1=O` (stereo not given in full), the z-score in [1] was 0.716; in assay [2] it was -0.144; in assay [3], 0.42; in [4] it was -1.08; in assay [5] it was -1.39; in assay [6], 0.5. Also, the z-score is -0.769 (inactive) in assay [7], -0.132 in assay [8], 0.623 in [9] and -0.739 (inactive) in assay [10].
As for `COc1cc2c(cc1O)C(c1cccs1)N(Cc1sc3ccccc3c1Cl)CC2` (stereo not given), the z-score in assay [1] is -3.77; in assay [2], 0.623; in assay [3], -4.6; in assay [4] it was -3.27; in [5], -4.2; in assay [6] it was -3.1. The z-score is -0.197 (inactive) in [7], -0.894 in [8], -0.194 in [9] and -0.403 (inactive) in assay [10].
In the case of `CC(C)[Si]1(C(C)C)OCc2cc(-c3ccc(-c4ccc(Cl)c(Cl)c4)o3)nc(CCc3ccccc3)c21`, the z-score in assay [1] was 0.305; in [2], 0.405; in [3] it was 0.165; in [4], -3.2; in assay [5] it was -4.26; in [6], -2.07. Further, the z-score in assay [7] is 0.945 (inactive); in assay [8], -0.838; in assay [9], -1.72; in [10], 1.4 (inactive).
As to `O=C1C[C@@](C(=O)NCc2ccccc2)(c2ccc([N+](=O)[O-])cc2)[C@@H](c2ccc(CO)cc2I)N1CC12CC3CC(CC(C3)C1)C2`, the z-score in assay [1] is -1.84; in assay [2] it was 0.684; in [3] it was -2.67; in assay [4] it was -2.99; in [5], -4.33; in [6], 0.878. Moreover, the z-score in assay [7] was -0.473 (inactive); in assay [8] it was -1.03; in assay [9], -0.91; in assay [10], -1.63 (inactive).
Take `COCCOC(=O)N1C(=O)[C@@]2(c3cc(C#CCC(C(=O)OC)C(=O)OC)ccc31)[C@H](c1ccc(OCCO)cc1)N1[C@H](c3ccccc3)[C@H](c3ccccc3)OC(=O)[C@H]1[C@@H]2C(=O)Nc1nc2ccccc2s1`: the z-score in [1] is 0.705; in assay [2] it was 0.694; in assay [3], 0.278; in [4] it was -0.518; in [5] it was -0.312; in assay [6], -2.91. In addition, the z-score in [7] is 0.578 (inactive); in [8], -1.01; in assay [9], -1.29; in [10], 0.108 (inactive).
On to `COC(=O)C1N=C(c2ccc(OCCCO)cc2)N(c2ccccc2)O1` (stereo not given), for which the z-score in assay [1] is 0.893; in assay [2] it was 1.16; in [3], 0.634; in assay [4], -0.943; in [5] it was 0.5; in assay [6], 0.684. In addition, the z-score was -0.407 (inactive) in [7], -0.44 in assay [8], 0.042 in assay [9] and 0.953 (inactive) in assay [10].
For `CCOC(=O)C1=C[C@@H](C(C)(C)C)N(S(=O)(=O)c2ccc(C)cc2)[C@H]1c1ccccc1`, the z-score is -1.42 in assay [1]; -0.396 in [2]; -2.27 in [3]; -2.95 in assay [4]; -3.35 in [5]; 3.49 in assay [6]. Moreover, the z-score in [7] is -0.243 (inactive); in assay [8], -0.966; in assay [9], -0.75; in assay [10], 1.62 (inactive).
Turning to `CN1C(=O)[C@@]2(Cc3ccccc3)N=C(c3ccc(OCCCO)cc3)O[C@H]2c2ccccc21`, the z-score is -1.11 in assay [1]; -0.597 in assay [2]; -1.61 in [3]; -2.71 in [4]; -4.45 in assay [5]; 0.384 in assay [6]. Further, the z-score in assay [7] is 1.69 (inactive); in assay [8], -1.26; in assay [9] it was -1.89; in assay [10] it was -0.788 (inactive).
Regarding `O=C(CS)NCCCCCCNC(=O)[C@@H]1C[C@@H]2C(=O)NCC(=O)N2[C@@H]1c1ccc(O)cc1`, the z-score in assay [1] is 0.622; in assay [2] it was 0.182; in assay [3], 0.435; in [4], 0.21; in assay [5], 1.06; in assay [6] it was 0.677. Besides, the z-score was 0.138 (inactive) in assay [7], 0.391 in assay [8], -0.386 in assay [9] and -0.746 (inactive) in assay [10].
On to `CCOC(=O)C1=CCC(c2ccco2)N(S(=O)(=O)c2ccc(C)cc2)C1` (stereo not given), for which the z-score was -0.373 in assay [1]; 0.279 in assay [2]; 0.34 in assay [3]; -2.93 in assay [4]; -1.64 in [5]; -0.843 in assay [6]. The z-score in assay [7] is -1.32 (inactive); in [8], 0.733; in [9] it was -2.11; in assay [10] it was 0.326 (inactive).
